# Screens as filed in PubChem.
# FBPA Giardia inh: inhibitors of Giardia lamblia fructose-1,6-bisphosphate aldolase; A8B2U2; purified Giardia FBPA; Potency, µM (titrated, usually from 59.6 µM), for the others: top-dose activity, negative = inhibition, actives largely listed as inhibitors; hit rate 0.71% among 290,000; further: potency means the concentration at half of the fitted maximal effect; on the % scale 0 is the no-effect control and ±100 the full control effect; nearly all actives have a fitted effect of over 55% in size
# Target sequence (A8B2U2 whole entry, looked up): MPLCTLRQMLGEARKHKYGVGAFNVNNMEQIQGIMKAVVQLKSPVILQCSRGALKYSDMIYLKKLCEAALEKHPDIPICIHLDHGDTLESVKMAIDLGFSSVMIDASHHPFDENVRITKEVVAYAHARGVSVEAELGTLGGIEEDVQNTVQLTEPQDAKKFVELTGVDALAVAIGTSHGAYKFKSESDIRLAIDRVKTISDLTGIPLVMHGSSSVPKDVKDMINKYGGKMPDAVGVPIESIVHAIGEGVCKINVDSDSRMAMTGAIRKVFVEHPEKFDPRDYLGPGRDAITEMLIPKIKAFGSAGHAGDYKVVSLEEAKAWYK
#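 Giardia FBPA (40 nM reagent) was preincubated 10 min at RT with compound (up to 57.5 uM final), then substrate plus GAPDH/TPI/NAD/arsenate coupling system with diaphorase/resazurin was added; resorufin fluorescence (525/598 nm) was read after 20 min.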
# Pf growth 48h: P. falciparum growth inhibition at 48 hours (one generation) | Potency, µM (titrated, usually from 28.7 µM), inactives show top-dose activity change, negative = inhibition, hits mostly inhibitors | P. falciparum luciferase growth in erythrocytes, 48 h | hit rate 5.9% among 310,000 | AID 504832; further: potency means the concentration at half of the fitted maximal effect; on the % scale 0 is the no-effect control and ±100 the full control effect
#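 Read-out is firefly luciferase luminescence from an integrated reporter in P. falciparum, so falling signal marks reduced parasite growth. Infected erythrocytes were at 2% hematocrit and 0.1% parasitemia (final) in Albumax-supplemented RPMI 1640.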
# Pf growth 96h: inhibits malaria parasite growth, 96 h | hit rate 6.9% among 320,000 | Potency, µM (titrated, usually from 28.7 µM), without a hit: at the top dose activity change, negative = inhibition, most hits filed as inhibitors | AID 504834 | P. falciparum luciferase reporter growth, 96 h; further: potency means the concentration at half of the fitted maximal effect; on the % scale 0 is the no-effect control and ±100 the full control effect
#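 Readout is luminescence from an integrated firefly luciferase in P. falciparum. Red cells, 2% hematocrit and 0.05% parasitemia final, were cultured with compound through two parasite generations (96 hours) at 37 C, 5% CO2.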
# CHX counter: counter-screen hit for Shiga toxin inhibitors, cycloheximide | cell reporter, cycloheximide protein synthesis inhibition counterscreen | max response, % | hit rate 12% among 300,000 | AID 2314; in the data active means max response mostly above about 13%, no sharp cut-off; inactive means mostly below about 14%; further: read at 38.3 µM for the half of the compounds with a filed dose; 0% is about no effect
# NS1 function inh: blocks influenza NS1 protein function; Potency, µM (highest dose often 46.1 µM), for inactives: top-dose activity, positive = more growth; hit rate 0.4% among 270,000; AID 2326; calls by dose curve; further: potency means the concentration at half of the fitted maximal effect; actives are rising curves; nearly all actives have a fitted effect of over 50% in size
#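 In this qHTS, NS1 from influenza A is expressed in budding yeast, where it slows growth. Cells are switched from glucose to 2% galactose medium (pH 6.0, -URA), treated with compound, and growth recovery is read at OD600.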
# Shiga toxin inh: blocks Shiga toxin action in Vero cells; Vero cells, Shiga toxin protein synthesis inhibition reporter; inhibition, % at 38.7 µM; hit rate 9.2% among 290,000; in the data active means inhibition mostly above about 28%, no sharp cut-off; inactive means mostly below about 43%; further: 0% is about no effect
# Starred values were filed as active, the others as inactive; i = inactive; ? = inconclusive; · = not tested or not shown; [ ] = dose if it differs, or a comment. Most compounds without a hit are left out; they make up all but 21% or so of the library. Unless noted, the call rests on the fitted dose curve; in most records, active means well fitted curve in the direction sought with a large enough effect; inconclusive means small, poorly fitted or top-dose-only effect, or another doubt; inactive means no such curve, though single readings can be large; an effect the other way counts as inactive or inconclusive.
SMILES,FBPA Giardia inh,Pf growth 48h,Pf growth 96h,CHX counter,NS1 function inh,Shiga toxin inh
O=C(CS(=O)(=O)c1ccc(F)cc1)NCCS(=O)(=O)c1ccccc1,0%,-4%,29%,1,5%,-6
CCN1CCN(C(=O)c2cc(S(=O)(=O)N3CCCCC3)ccc2Cl)CC1,·,40%,10µM*,-3,5%,-2
CCOc1ccc(-n2cnnn2)cc1S(=O)(=O)NCc1ccccc1,0%,3%,22%,-2,0%,-6
N#CCc1nc(C(c2ccccc2)c2ccccc2)no1,?,?,?,-4,?,-8
CCOC(=O)c1ccccc1NC(=O)COC(=O)CCC1CCCC1,·,-15%,-2%,·,·,·
Cc1cc(NC(=O)CSc2nccn2-c2cccc(C)c2C)no1,-1%,?,8.3µM*,-2,·,18
CC(C)CC(=O)Nc1ccccc1-c1nnn(CC(=O)N2CCc3ccccc3C2)n1,0%,-3%,9%,-4,-6%,-15
COc1ccc(S(=O)(=O)N2CCOCC2)cc1NC(=O)c1cc(C)oc1C,·,?,12µM*,·,·,·
O=C1[C@H]2[C@H]3[C@H](O)[C@H](O)C/C(=N/OCc4ccccc4)[C@@H]3CC[C@@H]2C(=O)N1c1cccc(Oc2ccccc2)c1,3%[12.9 µM],·,·,·,·,·
CC[C@H](NC(=O)[C@H](CCCN=C(N)N)NC(=O)[C@H](Cc1c[nH]c2ccccc12)NC(=O)[C@@H](N)CS)C(=O)N[C@@H](CCCN=C(N)N)C(=O)N[C@@H](Cc1ccc(O)cc1)C(N)=O,-3%,·,·,-9,·,3
O=C(CNC(=O)c1ccc(Br)o1)Nc1cccc(S(=O)(=O)N2CCCC2)c1,·,-21%,?,·,·,·
COC(=O)[C@]1(CC(C)C)N[C@H](c2ccc(-c3ccc(F)cc3)cc2)[C@@H]2C(=O)N(C)C(=O)[C@@H]21,·,3.3µM*,6.6µM*,·,·,·
O=C(c1ccco1)n1nc(-c2ccco2)nc1SCc1ccccc1,-3%,·,-18%,19*,-112%,43
Fc1ccc(/C=N/Nc2cc(N3CCOCC3)ncn2)cc1,1%,77%,?,9,12%,-4
CCOC(=O)c1cc2cc(OC)ccc2nc1C,-1%,25%,?,16*,0%,88*
Cc1cccc(C)c1NC(=O)NNC(=O)c1cc(C(C)(C)C)nn1Cc1ccccc1,7%,?,?,-2,3%,2
COc1ccc(CCNC(=O)Cn2cnc3scc(-c4ccccc4)c3c2=O)cc1OC,1%,-29%,?,-3,2%,-5
Cc1ccc(C(=O)Nc2cc(C(F)(F)F)ccc2N2CCCCC2)cc1[N+](=O)[O-],2%,13µM*,19%,-2,-1%,-19
Cc1ccc(C(=O)NC(C#N)=C(Cl)Cl)cc1,9%,-8%,-25%,20,-76%,40
COc1ccc(/C=N/OCC(=O)NCc2cccs2)c(OC)c1,-1%,3%,-4%,0,3%,-11
COC(=O)c1ccccc1NC(=O)CSc1nnc(-c2ccc(C)cc2)o1,6%,272%,?,33*,0%,55*
CCOc1ccc2nc(SCC3CC3(Cl)Cl)[nH]c2c1 (stereo not given),-18%,187%,209%,55*,-4%,114*
CC(C)(C)OC(=O)[C@H](Cc1ccccc1)NC(=O)c1nc[nH]c1C(=O)N1CCN(c2ccccc2)CC1,-16%,12%,42%,-2,-7%,-3
OCC1OC(C#Cc2ccccc2)C=CC1O (stereo not given),-1%[12.9 µM],·,·,·,·,·
c1ccc(CSc2n[nH]c(-c3ccco3)n2)cc1,-26%,46%,72%,20*,-96%,81*
SMILES,FBPA Giardia inh,Pf growth 48h,Pf growth 96h,CHX counter,NS1 function inh,Shiga toxin inh
CC(=O)c1ccc(NC(=O)COc2ccccc2C(=O)Nc2ccccc2)cc1,·,?,-24%,13*,22%,49*
Cc1cc(OCC(=O)N2CCOCC2)cc2oc(=O)c3ccccc3c12,1%,33%,?,21*,-10%,36*
CC(C)(C)c1ccc(-n2ncc3c2CCCC3NC(=O)C2=NNC(=O)CC2)cc1 (stereo not given),4%,5%,-6%,2,9%,-2
CC(=O)Nc1ccc(N(C(=O)Cc2cccs2)C(C(=O)NC2CCCC2)c2ccncc2)cc1 (stereo not given),·,-64%,?,-5,-7%,-8
CCOc1ccc(/C=N/NC(=O)Cc2csc(Nc3cccc(C(F)(F)F)c3)n2)c(OCC)c1,-5%,57%,38%,2,22%,-14
CCCc1cc(C(=O)NNC(=S)NC2CCCCC2)cs1,·,57%,57%,22*,3%,34
O=c1[nH]c(-c2ccc(Cl)cc2)nc(=S)[nH]1,-10%,4%,19%,0,1%,2
CC(C)Oc1ccccc1C1Nc2ccccc2C(=O)N1c1ccc2c(c1)OCCO2 (stereo not given),2%,6%,·,54*,-4%,71*
C#CCOCCOCCOCCNc1nc(N2CCN(C(=O)CCCCCCCCCCNC(=O)[C@H](CO)n3cc(CCCCCN)nn3)CC2)nc(N2CCN(C(=O)CCCCCCCCCCNC(=O)[C@H](CCCN=C(N)N)n3cc(C[C@@H](C)CC)nn3)CC2)n1,·,3.3µM*,2.6µM*,·,·,·
Cc1cnc(C(=O)OCC(=O)Nc2sc3c(c2C#N)CCC3)cn1,·,17%,38%,·,·,·
COc1ccc(-c2cncnc2-c2ccc(OC)cc2O)cc1,2%,?,?,-5,-3%,-15
Cc1[nH]c2ccccc2c1/C=N/NC(=O)c1cccc(F)c1,-10%,20%,?,26*,1%,62*
Cc1cc(NC(=O)c2cc(Cl)ccc2Cl)no1,3%,5%,?,-1,-10%,-19
O=C(Nc1ccc(F)cc1)c1cncs1,8%,37%,-3%,-2,4%,-9
Cc1ccc(/C=c2\sc3n(c2=O)CN(c2ccc(Br)cc2)CN=3)o1,?,14%,?,-3,2%,-3
COc1ccc(C[C@H]2CN3C(=NC[C@@H]3Cc3ccccc3)N2CCNC(=O)CCC2CCCCC2)cc1,2%,3.7µM*,2.9µM*,-3,4%,-24
COc1ccc(NC(=O)COc2ccc(/C=C/c3cc[n+](C)cc3)cc2OC)cc1,8%,1.9µM*,-2%,-2,-4%,-3
CCCOC(C(=O)OC1CCN(C)CC1)(c1ccccc1)c1ccccc1,·,12µM*,12µM*,·,·,·
S=c1[nH]nc(-c2ccc(Cl)cc2Cl)n1-c1ccc2c(c1)OCCO2,1%,42%,14%,21*,15%,46*
C(=C\c1cc(/C=C/c2ccccc2)ncn1)/c1ccccc1,8%,61%,?,71*,-5%,82*
CC1CCCN(C(=S)NCCc2ccccc2)C1 (stereo not given),1%,39%,60%,26*,-80%,54*
CNc1cc(-c2ccccc2CN(C)C)ncn1,5%,·,·,·,·,·
CC(C)Oc1ccc(Cc2cnc(N)nc2N)cc1,15%,·,6.6µM*,5,10%,25
